Results from the supplement of paper PMC11417369.
Whole data set: some 25,000 sequences, median “ln(normalized median fluorescence intensity)” near 9.7, cut for the highest 2% near 11. Many of the other results were omitted from the sample, so the highest values are more common in it than they were.

system: PfAP2-HC AP2 domain (GST-tagged); assay: gcPBM binding intensity (ln(normalized median fluorescence intensity)); higher = stronger DNA binding
Procedure, shortened: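 Binding intensity is defined as the maximum Masliner-normalised natural-log median intensity across replicate spots for either probe orientation. It was measured on an Agilent 4 × 180k array of primer-extended double-stranded 36-bp intergenic genomic probes and negative controls, to which GST-tagged P. falciparum DNA-binding domains made in E. coli were applied for 1 h in 1× PBS with 1% milk, 0.2 mg/ml BSA, 0.5% salmon testes DNA and 0.03% Triton X-100. Detection was by Alexa488 anti-GST antibody and scanning at 488 nm.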

Q: How did the “gcPBM binding intensity (ln)” value turn out when “TTATAATTATATACATGTACATATAATACATATATA [XGTACX_site8904]” was run?
A: 9.46

Q: How did the “gcPBM binding intensity (ln)” value turn out when “AAGGATATAAAAAAACGTACGTACGATAATATAATT [XGTACX_site1292]” was run?
A: 9.86

Q: ATATATATTATGTGTGTGCACTTTTGTTATTATTAT was tested. Which “gcPBM binding intensity (ln)” value did it give?
A: 10.2

Q: Which “gcPBM binding intensity (ln)” value does the source give for “TTTTAATGAAAACACACACACACATATATATATATA [CACACA_site5295]” here?
A: 11.1

Q: Which “gcPBM binding intensity (ln)” value does the source give for “AAAAAAAACAGACACACACACAAATATATAAAAATA [CACACA_site1172]” here?
A: 10.6

Q: For “AACAAAAATGAAAAAACACACATAACATATATAAAT [CACACA_site740]”, which “gcPBM binding intensity (ln)” value is on record?
A: 10.1

Q: With “ATGTGTATATGTTAATGTACAAATTTTGAAAATGCC [XGTACX_site2685]” as the sequence, how does the “gcPBM binding intensity (ln)” value read?
A: 9.86

Q: With “GTAATATGTATCCATACACACATACAGTTTATTTGC [CACACA_site6540]” as the sequence, how does the “gcPBM binding intensity (ln)” value read?
A: 9.96

Q: With “CAATATATTTGATTTACACACTTACAATGTATTTAA [CACACA_site5632]” as the sequence, how does the “gcPBM binding intensity (ln)” value read?
A: 9.79

Q: With “CCCACAGACGGACACACACACACATATATATATATA [CACACA_site4352]” as the sequence, how does the “gcPBM binding intensity (ln)” value read?
A: 11.1

Q: With “ATATATAAATTTTAGTGTACATTAATTTTTTTTTTT [XGTACX_site7782]” as the sequence, how does the “gcPBM binding intensity (ln)” value read?
A: 9.64

Q: Which “gcPBM binding intensity (ln)” value does the source give for “CTATAATAATAAAGTGAACACACACCGATAATATAT [CACACA_site9377]” here?
A: 10.1

Q: Which “gcPBM binding intensity (ln)” value does the source give for “AAAAAAAAATTAAAAACACACATATATATATATATA [CACACA_site1580]” here?
A: 9.73

Q: With “TACATCTGTAATGTGTGTACATATATGTATATATTT [XGTACX_site1805]” as the sequence, how does the “gcPBM binding intensity (ln)” value read?
A: 9.87

Q: With “TGCACCCACCAACACACACACAACTAAAAAATAATG [CACACA_site2566]” as the sequence, how does the “gcPBM binding intensity (ln)” value read?
A: 10.5

Q: How did the “gcPBM binding intensity (ln)” value turn out when “TTTCTTTTTCGATATACACACTGTATGTGTCTAAAA [CACACA_site6054]” was run?
A: 9.95

Q: With “ATATTAAAGATATATACACACATATTTATAAATATA [CACACA_site7127]” as the sequence, how does the “gcPBM binding intensity (ln)” value read?
A: 9.78

Q: Which “gcPBM binding intensity (ln)” value does the source give for “CCTTTAAGCAAAAACACACACACATATATATATATA [CACACA_site348]” here?
A: 10

Q: For “AACGATTTACATCACTGTACTAATGATATACCTCAT [XGTACX_site7463]”, which “gcPBM binding intensity (ln)” value is on record?
A: 9.85

Q: Which “gcPBM binding intensity (ln)” value does the source give for “AATAAATTTAGACACACACACACATATAAATAAATA [CACACA_site6531]” here?
A: 11.1

Q: Which “gcPBM binding intensity (ln)” value does the source give for “AAACAATTTTTTAAAAGTACTTGAAAATTGTGAAAT [XGTACX_site2461]” here?
A: 9.63

Q: How did the “gcPBM binding intensity (ln)” value turn out when “AATCGTGTTCTGAATACACACTAATACAAATTTGTA [CACACA_site6058]” was run?
A: 9.75

Q: “AATGAACTCACGAGCACACACACACCGATATATATA [CACACA_site4710]” was tested. Which “gcPBM binding intensity (ln)” value did it give?
A: 11

Q: How did the “gcPBM binding intensity (ln)” value turn out when “TAATTTTTTTTTTTTTTTCATTCTTTTCCTTTGATT [CACACA_negctrl_site1365]” was run?
A: 9.22

Q: Which “gcPBM binding intensity (ln)” value does the source give for “ATCGGTAATATTAACACACACATTTATTTATATTTA [CACACA_site6638]” here?
A: 10.1

Q: Which “gcPBM binding intensity (ln)” value does the source give for “ATGGATTATACGTGCACACATATATACAAATAAATA [CACACA_site640]” here?
A: 9.81

Q: How did the “gcPBM binding intensity (ln)” value turn out when “ATAATTAACAAATACACACACACACGCCCACAAAAA [CACACA_site6389]” was run?
A: 11.6

Q: For “AAAATTCATAAATACACACACGCACATATATATATA [CACACA_site4227]”, which “gcPBM binding intensity (ln)” value is on record?
A: 10.2

Q: With “TTGTTTTTTTTTTCTATAAGCATAAAAATGATATAA [XGTACX_negctrl_site356]” as the sequence, how does the “gcPBM binding intensity (ln)” value read?
A: 9.27

Q: How did the “gcPBM binding intensity (ln)” value turn out when “TATACATACCCACCCACACACAAAAAAAAAAAAAAA [CACACA_site4632]” was run?
A: 10.2

Q: How did the “gcPBM binding intensity (ln)” value turn out when “CACTAAAATAAACACACACACACACCGATATATATA [CACACA_site9379]” was run?
A: 10.8

Q: How did the “gcPBM binding intensity (ln)” value turn out when “ATTATTTACCACAACACACAAATATTTACCAATCAT [CACACA_site5472]” was run?
A: 10.5

Q: How did the “gcPBM binding intensity (ln)” value turn out when “TATACAAGTATATAGGTGCATATATAAGTATATATT [GTGCAC_site9994]” was run?
A: 9.69

Q: “ATGTCCTATATTAGTACACACATGAAAATATAAATA [CACACA_site7497]” was tested. Which “gcPBM binding intensity (ln)” value did it give?
A: 9.66

Q: Which “gcPBM binding intensity (ln)” value does the source give for “ATTAAATCTATATATACACACATGTTTGGTATATTC [CACACA_site2657]” here?
A: 9.87

Q: “CATATAATATTTGAAACTATATATAAATATAAGGTA [TGCATGCA_negctrl_site19]” was tested. Which “gcPBM binding intensity (ln)” value did it give?
A: 9.52

Q: With “TACAAATATGGACACACACACATATTTATATTTATA [CACACA_site6420]” as the sequence, how does the “gcPBM binding intensity (ln)” value read?
A: 11

Q: “ACAGTATATTAAAAAATACACACGTATTATATCTAC [CACACA_site2640]” was tested. Which “gcPBM binding intensity (ln)” value did it give?
A: 9.83

Q: For “CAAGCACACGGACACACACACACACGCGCACGCACA [CACACA_site6307]”, which “gcPBM binding intensity (ln)” value is on record?
A: 11.3

Q: For “TTATATTATAGACACACACACAAAAAAAAAAAAAAA [CACACA_site3816]”, which “gcPBM binding intensity (ln)” value is on record?
A: 10.1

Q: For “ATACATCAAGGACACACACACACACCCACACCCACA [CACACA_site8013]”, which “gcPBM binding intensity (ln)” value is on record?
A: 11.1

Q: Which “gcPBM binding intensity (ln)” value does the source give for “TACACAAGAAAATTCACACACACACCCATATATATA [CACACA_site3879]” here?
A: 10.7

Q: Which “gcPBM binding intensity (ln)” value does the source give for “ATGTTACTCAGACACACACACATAAAAAAACAAAAA [CACACA_site3249]” here?
A: 10.4

Q: For “TACAATTTATGACACACACACAATAATACCTATATA [CACACA_site6704]”, which “gcPBM binding intensity (ln)” value is on record?
A: 10.3

Q: “TTTTATGCATGTGAAGTGCAAAATAAAAAATAAAAT [GTGCAC_site9612]” was tested. Which “gcPBM binding intensity (ln)” value did it give?
A: 9.56

Q: How did the “gcPBM binding intensity (ln)” value turn out when “AAAATAAAATAAAACACAAAAAAATAAAACAAAATA [CACACA_negctrl_site16]” was run?
A: 9.78

Q: For “AAAATCACAAGACACACACACACAAAAAAAAAAAAA [CACACA_site6791]”, which “gcPBM binding intensity (ln)” value is on record?
A: 11.5
